From PubChem BioAssay
DRD3 antagonist – blocks the human D3 dopamine receptor; hit rate 2.5% among 360,000; D3R cells, DiscoveRx beta-arrestin luminescence, antagonist mode; stronger effect = lower value; max response, negative = inhibition, %; P35462; AID 652054; in the data active means max response below about -50%; inconclusive means no clear call, values can overlap the other calls; further: on the % scale 0 is the no-effect control and ±100 the full control effect
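Cells plated overnight at 1500 cells/well, then exposed to library compounds with dopamine controls for 90 minutes at 37 degrees C. DiscoveRx reagent added for 30–60 minutes at room temperature; luminescence read, quantitative HTS format.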
a7 integrin act – activates integrin-mediated alleviation for muscular dystrophy; alpha7betagal myoblasts, beta-gal FDG fluorescence, 48 h; Potency, µM (doses to about 38.3 µM), inactives show at the highest dose activation, hits mostly activators; hit rate 0.064% among 350,000;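 further: potency means the concentration at half of the fitted maximal effect; 100% = response of the positive control SU9516; nearly all actives have a fitted effect of over 60% in size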
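alpha7betagal+/- myoblasts (passage 13, 250/well) treated 48 h at 37C with compounds at 1:260 dilution of DMSO stock. Lysed, then beta-galactosidase activity read as FDG fluorescence (ex 480/em 540) after 30 min, with pre-read for autofluorescence.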
B2AR arrestin – beta2AR (human) beta-arrestin recruitment activity | hit rate 0.02% among 330,000 | P07550 | Potency, µM (highest dose often 46.1 µM), without a hit: at the top dose activation, actives largely listed as activators | beta-arrestin recruitment to beta2AR, cell-based reporter;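 further: potency means the concentration at half of the fitted maximal effect; 0% = DMSO controls and full agonism = EC100 isoproterenol or metaproterenol; nearly all actives have a fitted effect of over 65% in size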
Target sequence (P07550 whole entry, looked up): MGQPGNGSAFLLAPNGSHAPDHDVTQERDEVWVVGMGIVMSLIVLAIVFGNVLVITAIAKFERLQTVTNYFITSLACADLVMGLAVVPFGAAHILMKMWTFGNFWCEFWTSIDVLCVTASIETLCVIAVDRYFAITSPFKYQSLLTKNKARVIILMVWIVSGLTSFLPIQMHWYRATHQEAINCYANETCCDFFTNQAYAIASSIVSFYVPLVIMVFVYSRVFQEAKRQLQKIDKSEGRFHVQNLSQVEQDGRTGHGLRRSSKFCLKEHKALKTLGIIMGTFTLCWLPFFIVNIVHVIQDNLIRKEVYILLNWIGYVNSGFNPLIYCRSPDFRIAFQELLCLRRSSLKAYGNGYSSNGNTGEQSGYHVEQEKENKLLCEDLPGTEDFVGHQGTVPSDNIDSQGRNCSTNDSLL
mIDH1 inhibitor – human IDH1 R132H inhibition. AID 602179. IDH1-R132H enzyme, NADPH consumption, diaphorase/resazurin fluorescence. hit rate 0.093% among 390,000. Potency, µM (highest dose often 76.6 µM), inactives show at the highest dose activity change, negative = inhibition, hits mostly inhibitors; further: potency means the concentration at half of the fitted maximal effect; on the % scale 0 is the no-effect control and ±100 the full control effect; nearly all actives have a fitted effect of over 65% in size
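IDH1-R132H (0.5 ug/mL dispensed) in pH 7.5 Tris buffer was preincubated 30 min with compound, then given a substrate mix of 0.016 mM NADPH and 2 mM alpha-KG for 80 min at room temperature; remaining NADPH was read by diaphorase/resazurin fluorescence.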
DRD3 agonist – activates the human D3 dopamine receptor. hit rate 0.58% among 410,000. D3R DiscoveRx beta-arrestin cells, luminescence, 90 min. max activation, %. P35462; in the data active means max activation above about 30%; further: 0% is about no effect
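Cells at 1500/well, incubated overnight, then treated with pinned compounds (dopamine as control) for 90 min at 37 degrees C. DiscoveRx reagent added for 30 - 60 minutes at room temperature; luminescence read.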
Numbers without * were called inactive; [ ] = dose if it differs, or a comment. This is a sample that favours compounds with a hit; in the whole collection about 2.9% have one here. Unless noted, the call rests on the fitted dose curve; in most records, active means well fitted curve in the direction sought with a large enough effect; inconclusive means small, poorly fitted or top-dose-only effect, or another doubt; inactive means no such curve, though single readings can be large; an effect the other way counts as inactive or inconclusive.

Screening CC(C)CN1CCC(=O)N([C@H](CSc2ccc(Br)cc2)Cc2ccccc2)CC1 returned DRD3 antagonist -67*, a7 integrin act 2%, B2AR arrestin 0%, mIDH1 inhibitor 12% and DRD3 agonist -59.
`COc1cc(NS(=O)(=O)c2cc(Br)cc3c2N(C(=O)C2CC2)CC3)cc(OC)c1` gave mIDH1 inhibitor 14% and DRD3 agonist 2.
For CCOCCc1nnc(NC(=O)Cc2ccccc2)s1 the results were DRD3 antagonist -7, a7 integrin act -4%, B2AR arrestin 0%, mIDH1 inhibitor 3% and DRD3 agonist -1.
For CCCCN(C=O)c1c(CC)nc2ccc(C(=O)NCc3ccccc3OC)cn12 the results were DRD3 antagonist -51* and DRD3 agonist 2.
For COc1cc(C(C)=O)ccc1OCCCN1CCC(Cc2ccccc2)CC1 the results were DRD3 antagonist -90*, a7 integrin act -19%, B2AR arrestin 0%, mIDH1 inhibitor -3% and DRD3 agonist -21.
Screening CCCN1C2CCCC1CC(NC(=O)c1cccc([N+](=O)[O-])c1)C2 (configuration not stated) returned DRD3 antagonist -10, a7 integrin act 10µM*, B2AR arrestin 0%, mIDH1 inhibitor 6% and DRD3 agonist -18.
Screening Oc1ccc(C[C@H]2CNC(=S)N2CC2CCCN2C[C@H](Cc2ccc(O)cc2)N2C[C@H](Cc3ccccc3)N(CCc3ccccc3)C2=S)cc1 (some centres not stated) returned DRD3 antagonist -18, a7 integrin act -4%, mIDH1 inhibitor -7% and DRD3 agonist -22.
COc1ccc(N(CC(=O)NCc2ccccc2)S(=O)(=O)c2c(C)n[nH]c2C)cc1 was read as DRD3 antagonist -22, a7 integrin act -2%, B2AR arrestin 0%, mIDH1 inhibitor -17% and DRD3 agonist -9.
For CCOc1ccc(Nc2nc3c(S(=O)(=O)c4ccc(CC)cc4)nnn3c3ccc(Cl)cc23)cc1 the results were mIDH1 inhibitor -2% and DRD3 agonist 2.
Screening O=C(CCN1C(=O)COc2ccccc21)NCCC1=CCCCC1 returned DRD3 antagonist -110*, a7 integrin act -41%, B2AR arrestin -1%, mIDH1 inhibitor 3% and DRD3 agonist -21.
`C/C(=C\c1ccccc1)CN1CCC(C(=O)N2CCC(C)CC2)CC1` gave DRD3 antagonist -26, a7 integrin act -11%, B2AR arrestin 0%, mIDH1 inhibitor 17% and DRD3 agonist -11.
Screening C/C(=N\OCC(=O)OC(C)C(=O)Nc1ccc(C(N)=O)cc1)c1ccc2c(c1)OCO2 (configuration not stated) returned DRD3 antagonist -2, a7 integrin act 4.5µM*, B2AR arrestin 0%, mIDH1 inhibitor -1% and DRD3 agonist 1.
COc1ccc(-n2nnnc2C(c2ccccc2OC(F)(F)F)N2CCN(C/C=C/c3ccccc3)CC2)cc1 (configuration not stated) was read as DRD3 antagonist -96* and DRD3 agonist -21.
Screening Cc1ccc(-n2cc(CN3CCN(c4ccccn4)CC3)c(-c3ccc(F)cc3)n2)cc1 returned DRD3 antagonist -62*, a7 integrin act 12%, B2AR arrestin 0%, mIDH1 inhibitor -9% and DRD3 agonist -21.
O=C(NC1CCN(Cc2ccccc2)CC1)c1cccc(S(=O)(=O)Nc2ccc(F)cc2)c1 was read as DRD3 antagonist inconclusive, a7 integrin act -52%, B2AR arrestin 2%, mIDH1 inhibitor -17% and DRD3 agonist -25.
`Cc1ccc(S(=O)(=O)NCc2nc3cccnc3n2Cc2ccccc2Cl)c(C)c1` gave mIDH1 inhibitor 12% and DRD3 agonist 11.
`CCc1nc2c(OCCC3CCCCC3)cccn2c1N(C)C(=O)C1CC1` gave DRD3 antagonist -66* and DRD3 agonist -20.
Screening C(=C\c1ccccc1)/CN1CCN(C(c2cc3ccccc3o2)c2nnnn2C2CCCC2)CC1 (configuration not stated) returned DRD3 antagonist -98* and DRD3 agonist -9.
Screening COc1ccc(C(CC(=O)O)c2ccc3c(c2)OCO3)cc1 (configuration not stated) returned DRD3 antagonist inconclusive, a7 integrin act -10%, B2AR arrestin 0%, mIDH1 inhibitor 0% and DRD3 agonist -1.
